PubChem BioAssay (NCI)
Compounds without any hit were thinned out: in the full panel of roughly 79,000, 15% have a hit. Rule as the data show it: active = growth inhibition above about 70%; inactive = the rest.

Tests used:
[1] = NCI Yeast Anticancer Drug Screen. Data for the rad50 strain (AID 155);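 also: 0% = growth of vehicle-only cultures of the same strain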; conditions: S. cerevisiae rad50 strain growth inhibition; at 50.0 µM; stronger effect = higher value
Outline: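 Relative growth inhibition (compound vs vehicle) was measured in yeast with a defined repair-gene alteration.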

[2] = NCI Yeast Anticancer Drug Screen. Data for the mec2-1 strain (AID 157); conditions: S. cerevisiae mec2-1 strain, at 50.0 µM, stronger effect = higher value
Outline: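 Growth inhibition is read against vehicle-treated controls after compound exposure of the mec2-1 yeast strain, which is defective in DNA damage repair or cell cycle control.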

[3] = NCI Yeast Anticancer Drug Screen. Data for the sgs1 mgt1 strain (AID 161);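 also: 0% = growth of cultures given vehicle only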; conditions: S. cerevisiae sgs1 mgt1 strain, at 50.0 µM, stronger effect = higher value
Outline: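 Compounds are added to genetically altered yeast, and growth is compared with cultures given vehicle alone to give percent inhibition.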

[4] = NCI Yeast Anticancer Drug Screen. Data for the cln2 rad14 strain (AID 165);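 also: 0% = growth equal to vehicle treated cultures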; conditions: S. cerevisiae cln2 rad14 strain, at 50.0 µM, stronger effect = higher value
Outline: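 Growth inhibition, relative to vehicle-treated controls, is the read-out. The test organism is a yeast strain with defined genetic alterations, cln2 rad14.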

[5] = NCI Yeast Anticancer Drug Screen. Data for the bub3 strain (AID 167); conditions: S. cerevisiae bub3 mutant strain, at 50.0 µM, stronger effect = higher value
Outline: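 Screening used yeast with an engineered genetic alteration affecting cell cycle control. Compound-exposed cultures were compared with vehicle cultures, and reduced growth was taken as inhibition.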

[6] = NCI Yeast Anticancer Drug Screen. Data for the mlh1 rad18 strain (AID 175); conditions: S. cerevisiae mlh1 rad18 strain growth inhibition; at 50.0 µM; stronger effect = higher value
Outline: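 Cells of a genetically altered yeast strain, deficient in DNA damage repair, were treated with compound. Their growth was then compared with that of vehicle-treated cultures to give inhibition.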

Measured: growth inhibition

Cn1cc(-c2ccccc2)cc1-c1ccccc1
inactive: [1] -11.4% | [2] 6.6% | [3] -4.5% | [4] 4.9% | [5] -14.9% | [6] 9.75%

COC1OC(CBr)C(OC(=O)c2ccccc2)C(OC(C)=O)C1OC(C)=O (stereo unspecified)
inactive: [1] -23.9% | [2] -4.6% | [3] -12.2% | [4] 11% | [5] -1.5% | [6] -22.8%

O=C(Nc1ncnc2nc(-c3ccccc3)[nH]c12)c1ccccc1
inactive: [1] -30.1% | [2] -16.9% | [3] -5% | [4] -56.3% | [5] -6.65% | [6] 5.95%

CCOC(=O)C1/C(=C\O)C(=O)c2cc(OC)c(OC)cc2C1c1ccc(OC)c(OC)c1 (stereo unspecified)
inactive: [1] -0.5% | [2] 0.9% | [3] 20.6% | [4] 8.35% | [5] -5.95% | [6] 21.9%

C/C(N=NC(=S)N1CC(C)OC(C)C1)=C1\C=CC=CN1O (stereo unspecified)
inactive: [1] -7.3% | [2] -2.15% | [3] 11.8% | [4] 12.3% | [5] 13.8% | [6] 8.85%

COC(=O)C1C2C=CC(C2)C1C(=O)OC (stereo unspecified)
inactive: [1] -20.5% | [2] 36.5% | [3] -10.8% | [4] -27.9% | [5] -7.95% | [6] 0.1%

Cc1ccc(S(=O)(=O)[N-]C2C(=O)c3ccccc3C(=O)C2[n+]2cccc(C(N)=O)c2)cc1 (stereo unspecified)
inactive: [1] -1.75% | [2] 2% | [3] 9.5% | [4] 4.55% | [5] 8.8% | [6] -38.8%

CNC(=O)SCC(N)C(=O)O (stereo unspecified)
inactive: [1] 1.25% | [2] -4.85% | [3] -8.3% | [4] -16.4% | [5] -0.9% | [6] 2%

CCOC(=O)/C(OC(C)=O)=C1/C=C(C(=O)c2ccccc2)CCC1
inactive: [1] 7.8% | [2] 25.2% | [3] 11.9% | [4] -4.1% | [5] 27.1% | [6] 7.4%

O=C1CC[C@@H](S(=O)(=O)c2ccccc2)[C@H](/C=C/c2ccccc2)O1
inactive: [1] -5.5% | [2] 25.2% | [3] 37.6% | [4] 26.1% | [5] -7.4% | [6] -15.9%

O=C(CSc1nnc(-c2ccccc2NC(=O)C(F)(F)F)c(=O)[nH]1)NC(=O)Nc1ccccc1
inactive: [1] 31.7% | [2] -28.8% | [3] 11.7% | [4] 16.3% | [5] -8.35% | [6] 23.9%

C1CCC(C2CCCC2)CC1
inactive: [1] 7.5% | [2] -0.35% | [3] -13% | [4] -32.6% | [5] -17.2% | [6] 4.15%

NC(N)=Nc1cccc2ccccc12
inactive: [1] -1.45% | [2] 0.85% | [3] -5.65% | [4] -12.8% | [5] -0.45% | [6] -5.15%

COc1cc(NC=O)c2c(c1)SCC(=O)N2
inactive: [1] -1.75% | [2] -52.5% | [3] -8.75% | [4] 6.7% | [5] 6.2% | [6] -6.6%

COc1ccc(C2c3cc4c(cc3OC(Nc3ccccc3)C2C)OCO4)cc1 (stereo unspecified)
inactive: [1] 9% | [2] 9.95% | [3] 30% | [4] 43.8% | [5] 27.1% | [6] 33.6%

COc1ccc(OC)c(Cc2ccc(NC(C)=O)cc2)c1
inactive: [1] 4.75% | [2] -2.15% | [3] 3.3% | [4] -38.2% | [5] -0.75% | [6] -2.65%

CNC(=O)c1ccc(C(C)C)cc1
inactive: [1] 0.3% | [2] -1.95% | [3] -5.3% | [4] -10.7% | [5] 4.2% | [6] 0.65%

CCOC(=O)CNC1C(NC(C)=O)C(OC)OC2COC(c3ccccc3)OC21 (stereo unspecified)
inactive: [1] -7.7% | [2] 6.6% | [3] 6.7% | [4] -12.3% | [5] -0.75% | [6] -2.4%

CCC(=O)OCCCCC1CCCO1 (stereo unspecified)
inactive: [1] 9.35% | [2] 5.4% | [3] 2.25% | [4] 2.75% | [5] 12.3% | [6] 4.4%

O=C(Nc1ccc(Nc2ccc(NC(=O)c3ccccc3)c3c2C(=O)c2ccccc2C3=O)c2c1C(=O)c1ccccc1C2=O)c1ccccc1
inactive: [1] 6.8% | [2] -15.6% | [3] 6.05% | [4] 6.1% | [5] -1.95% | [6] -9.1%

ClC(Cl)=C(Cl)C1(Cl)CC1COCc1ccccc1 (stereo unspecified)
inactive: [1] 45.5% | [2] -10.1% | [3] -4.05% | [4] 17.9% | [5] -7.85% | [6] -3%

Nc1ccc(S(=O)(=O)Nc2cnc3c(Cl)cccc3n2)cc1
inactive: [1] -11% | [2] 4.2% | [3] 10.9% | [4] -39.5% | [5] 32.2% | [6] -0.6%

CC(C)C1OC2(C)OC(=N)C1(C#N)C(C#N)(C#N)C2C (stereo unspecified)
inactive: [1] -0.75% | [2] 2.2% | [3] -18.5% | [4] -10.7% | [5] -17.5% | [6] -13.8%

O=C([O-])[C+](C=Cc1cccc2ccccc12)C(=O)O
inactive: [1] 9.05% | [2] -5.4% | [3] 8.35% | [4] 5.35% | [5] 3.35% | [6] 31.3%

CN(C)Cc1onc(-c2c(Cl)cccc2Cl)c1C(=O)O
inactive: [1] 1.3% | [2] 8.2% | [3] -9.95% | [4] 6.05% | [5] 21.2% | [6] 8.4%

Nc1ncc2ncn(CCO)c2n1
inactive: [1] -22.1% | [2] -15.4% | [3] 23.1% | [4] 1.95% | [5] -6.85% | [6] 3.7%

CCOC(=O)Cn1nnnc1N
inactive: [1] -3.4% | [2] 23.6% | [3] -5.2% | [4] -21.9% | [5] -13.8% | [6] 30.6%

CC(=O)N1c2ccccc2C(C)(C)C1O (stereo unspecified)
inactive: [1] 6.85% | [2] 17.1% | [3] -3.55% | [4] -13.7% | [5] -12.4% | [6] 3.7%

COc1cccc(NC(=O)c2cccc(C(=O)Nc3cccc(OC)c3)c2)c1
inactive: [1] 7% | [2] 5.55% | [3] 4.15% | [4] -32.8% | [5] -2.6% | [6] 35%

CNc1nc2c(C)ccc3nc(N(C)C)nc-3c2n1C
inactive: [1] 0.6% | [2] -22.2% | [3] 4.4% | [4] 16.4% | [5] 20.1% | [6] 14.8%

CCCCCCCCCCCC(=O)CCCCCCCCCCC
inactive: [1] 4% | [2] 2.2% | [3] 2.75% | [4] -33.9% | [5] -4.15% | [6] -2.7%

Cc1c(CO)[n+](=O)c2ccccc2n1[O-]
inactive: [1] 30.4% | [2] 12.6% | [3] 0.45% | [4] -22.6% | [5] 3.4% | [6] 21.7%

Cc1ccc(COC(=O)Nc2ccc(C)c(NC(=O)OCc3ccc(C)cc3)c2)cc1
inactive: [1] 14.4% | [2] -1.15% | [3] 11.7% | [4] -2.9% | [5] -3.8% | [6] 30.1%

CC1(C)SCCNC1=O
inactive: [1] 3.35% | [2] 8.45% | [3] 8.8% | [4] 11.8% | [5] 15.8% | [6] 4.75%

Cn1c2cc3ccccc3cc2nc2cc3c(cc21)c(Cl)c(=O)c1ccccc13
inactive: [1] 10% | [2] -3% | [3] 12.8% | [4] 5.85% | [5] -4.45% | [6] -2.35%

OC1OC(CCl)C(Cl)C(O)C1O (stereo unspecified)
inactive: [1] 0.55% | [2] -2.95% | [3] 9.9% | [4] -11% | [5] -18.9% | [6] -16.6%

CCOC(CN/C(=C/c1ccc2ccccc2[n+]1C)SC)OCC
inactive: [1] -10.8% | [2] 9.15% | [3] -8.4% | [4] -12.1% | [5] -32.8% | [6] -8.2%

NC(=O)N/N=C1\CCn2cccc21
inactive: [1] -10.8% | [2] 1% | [3] -3.25% | [4] -2.2% | [5] 1.1% | [6] -5.1%

CC(=O)OCc1cocc1COC(C)=O
inactive: [1] -17.2% | [2] -36% | [3] 20.4% | [4] -3.2% | [5] -4.1% | [6] 8.3%

CC1(C)OC(COCCOCCCCCO)C(COCCOCCCCCO)O1 (stereo unspecified)
inactive: [1] 7.1% | [2] 3.75% | [3] 6.2% | [4] 17.9% | [5] -3.05% | [6] 6.7%

Nc1nc(Cc2ccccc2)nc2[nH]ncc12
inactive: [1] 3.85% | [2] 6.3% | [3] 3.2% | [4] -18.5% | [5] -8.9% | [6] -1.6%
